The text below walks through data of PubChem BioAssay (Tox21).

“And” between values parts separate entries of the source, which are not always exact repeats. Equal entries are not always repeated. Records with an inconclusive call do not appear. The source holds several records for some structures; these can differ, active in one and inactive in another. The source made the active and inactive calls. Unless noted, the call rests on the fitted dose curve; in most records, active means well fitted curve in the direction sought with a large enough effect in the repeat runs; inconclusive means weak or mixed curves; inactive means no such curve, though single readings can be large; an effect the other way counts as inactive or inconclusive.

Assay [1] can be described thus: qHTS assay to identify small molecule antagonists of the estrogen related receptor (ERR) signaling pathway from Tox21 library - cell viability counter screen (AID 1224834). Further: on the % scale 0 is the no-effect control and ±100 the full control effect; nearly all actives have a fitted effect of over 30% in size. An outline of the steps: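 Seeded ERR cells were rested 6 h at 37 C/5% CO2 before compounds, positive and negative controls or DMSO were added. Incubation continued for 17.5 h, and viability was then quantified by CellTiter-Fluor fluorescence.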
A general note: In qHTS, concentration-response curves come from the screen itself.

In assay [2] the target is Luciferin 4-monooxygenase (Photinus pyralis) (UniProt P08659). Description: qHTS assay to identify small molecule inhibitors of firefly luciferase (AID 1224835). Further: nearly all actives have a fitted effect of over 25% in size. Further: potency means the concentration at half of the fitted maximal effect. In outline: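 Quantitative HTS format; KM concentrations of both substrates. Purified P. pyralis FLuc activity quantified from luminescence images.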
Sequence of Luciferin 4-monooxygenase (Photinus pyralis) (P08659 whole entry, looked up): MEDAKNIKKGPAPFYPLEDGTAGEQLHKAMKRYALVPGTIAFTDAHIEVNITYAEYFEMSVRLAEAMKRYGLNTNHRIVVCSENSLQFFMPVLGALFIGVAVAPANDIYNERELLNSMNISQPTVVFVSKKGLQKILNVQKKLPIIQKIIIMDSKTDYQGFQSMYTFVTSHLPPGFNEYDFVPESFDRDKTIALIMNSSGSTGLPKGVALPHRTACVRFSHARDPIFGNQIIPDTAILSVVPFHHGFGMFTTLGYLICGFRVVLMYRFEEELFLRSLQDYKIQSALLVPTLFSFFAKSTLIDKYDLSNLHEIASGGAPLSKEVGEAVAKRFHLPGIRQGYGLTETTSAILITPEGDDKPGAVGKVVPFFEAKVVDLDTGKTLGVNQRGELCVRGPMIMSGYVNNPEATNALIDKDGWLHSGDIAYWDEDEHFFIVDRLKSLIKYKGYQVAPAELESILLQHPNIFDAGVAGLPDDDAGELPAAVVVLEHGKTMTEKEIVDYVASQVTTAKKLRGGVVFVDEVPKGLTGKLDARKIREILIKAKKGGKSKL
Assay [3] is described as follows: qHTS assay to identify small molecule agonists of the constitutive androstane receptor (CAR) signaling pathway - cell viability counter screen (AID 1224836). Further: on the % scale 0 is the no-effect control and ±100 the full control effect; nearly all actives have a fitted effect of over 45% in size. An outline of the steps: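 Multiplexed viability check: HepG2-CYP2B6-hCAR cells, 15-point compound dosing, 0.75 uM PK11195 final, 23 h at 37 C, CellTiter-Fluor fluorescence.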
Assay [4] can be described thus: qHTS assay to identify small molecule antagonists of the constitutive androstane receptor (CAR) signaling pathway - cell viability counter screen (AID 1224837). Further: on the % scale 0 is the no-effect control and ±100 the full control effect; nearly all actives have a fitted effect of over 45% in size. An outline of the steps:
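To flag cytotoxic false antagonists, HepG2 hCAR/CYP2B6-2.2kb cells were treated 23 hr with 15-concentration compound series and 50 nM CITCO at 37 C/5% CO2; CellTiter-Fluor fluorescence was the measured end point.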

Assay [5] addresses Nuclear receptor subfamily 1 group I member 3 (Homo sapiens) (UniProt Q14994). Description: qHTS assay to identify small molecule antagonists of the constitutive androstane receptor (CAR) signaling pathway (AID 1224838).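 Further: HepG2 cells stably expressing hCAR with CYP2B6 luciferase reporter stimulated by CITCO; on the % scale 0 is the no-effect control and ±100 the full control effect; nearly all actives have a fitted effect of over 40% in size.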 An outline of the steps:
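Human hepatoma HepG2 cells expressing hCAR and a CYP2B6 promoter (2.2 kb) luciferase construct; compound titration (15 points) with 50 nM CITCO final, 24 h at 37 C/5% CO2; luminescence via ONE-Glo after 30 min at room temperature.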

A short description of assay [6]: qHTS assay to identify small molecule antagonists of the estrogen related receptor signaling pathway with the pleiotropic PPARgamma coactivator (PGC) from Tox21 10K library - cell viability counter screen (AID 1224840; active means well fitted cell-killing curve with a large enough effect in the repeat runs, not every such curve was filed as active; further: on the % scale 0 is the no-effect control and ±100 the full control effect; nearly all actives have a fitted effect of over 40% in size). In outline: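 Seeded PGC/ERR cells (2,000/well, 6 h, 37 C/5% CO2) get compound by pin tool; 17.5 h incubation at 37 C; CellTiter-Fluor added, 30 min, fluorescence measured.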

The target of assay [7] is Thyrotropin receptor (Homo sapiens) (UniProt P16473). Description: qHTS assay to identify small molecule agonists of the thyroid stimulating hormone receptor (TSHR) signaling pathway (AID 1224843; calls by dose curve; further: on the % scale 0 is the no-effect control and ±100 the full control effect; nearly all actives have a fitted effect of over 45% in size). In outline:
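Compounds are titrated over 15 concentrations, in triplicate, onto TSHR-HEK293 cells seeded at 800/well. Plates sit 30 min at room temperature before cAMP-d2 and anti-cAMP cryptate are added; signal is read after a further hour.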

A short description of assay [8]: qHTS assay to identify small molecule agonists of the hypoxia (HIF-1) signaling pathway - cell viability counter screen (AID 1224844; calls by dose curve; further: nearly all actives have a fitted effect of over 50% in size; further: potency means the concentration at half of the fitted maximal effect). An outline of the steps: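 HRE-bla ME-180; 0.5% dFBS; cpd 17 h, 37C, 5% CO2; CellTiter-Glo lum., 30 min RT, post-FRET read, same wells.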
The nature of assay [9]: qHTS assay to identify small molecule agonists of H2AX (AID 1224845; active means well fitted activation curve with a large enough effect in the signal ratio in the repeat runs, not every such curve was filed as active; the % refers to the signal ratio; further: on the % scale 0 is the no-effect control and ±100 the full control effect). An outline of the steps: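 Wild-type CHO-K1 cells plated overnight, then exposed 3 hr at 37C to compounds at 15 concentrations (0.76% DMSO). Lysed, then HTRF anti-pH2AX(S139)-cryptate/anti-H2AX-d2 detection after 24 hr at room temperature; emissions 665 and 620 nm.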
The nature of assay [10]: qHTS assay to identify small molecule agonists of the hypoxia (HIF-1) signaling pathway (AID 1224846; active means well fitted activation curve with a large enough effect in the signal ratio in the repeat runs, not every such curve was filed as active; the % refers to the signal ratio; further: on the % scale 0 is the no-effect control and ±100 the full control effect). An outline of the steps: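 Reporter induction in HRE-bla ME-180 cells is taken as agonism: cells sit 5 hrs after plating, receive compounds or DMSO only, incubate 17 hrs at 37C under 5% CO2, and are loaded with CCF4-AM for beta-lactamase FRET measurement.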
Assay [11] can be described thus: qHTS assay to identify small molecule agonists of H2AX - cell viability counter screen (AID 1224847; calls by dose curve; further: nearly all actives have a fitted effect of over 30% in size; further: potency means the concentration at half of the fitted maximal effect). An outline of the steps:
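After overnight plating of 1000 CHO-K1 cells per well, a 15-concentration compound series was applied for 3 hr at 37C. Luminescence from CellTiter-Glo, read following 30 min at room temperature, reflected cell viability.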

Assay [12] can be described thus: qHTS RealTime-Glo MT Cell Viability Assay in HepG2 cells - 24 hour (AID 1224867). Further: on the % scale 0 is the no-effect control and ±100 the full control effect; nearly all actives have a fitted effect of over 50% in size. An outline of the steps: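 Real-time, nonlytic viability: 600 HepG2 cells/well mixed with NanoLuc enzyme plus prosubstrate; 5 h settle, compound (DMSO) added by pintool; luminescence monitored over 40 h at 37 C.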
A short description of assay [13]: qHTS RealTime-Glo MT Cell Viability Assay in HEK293 cells - 32 hour (AID 1224868). Further: nearly all actives have a fitted effect of over 50% in size. Further: potency means the concentration at half of the fitted maximal effect. An outline of the steps:
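Cells + reagent dispensed (600 cells/well, HEK293) → 5 h at 37 C/5% CO2 → 23 nL compound in DMSO pinned → 40 h at 37 C → luminescence read at 0, 8, 16, 24, 32, 40 h.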

The nature of assay [14]: A CellTox Green Cytotoxicity Assay to monitor cytotoxicity in HEK293 cells - 0 hour (AID 1224869). Further: on the % scale 0 is the no-effect control and ±100 the full control effect; nearly all actives have a fitted effect of over 50% in size. In outline:
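Tox21 screen in HEK293: membrane-impermeant cyanine dye fluoresces on binding dead-cell DNA; compound pinned 5 h post-seeding, plates held at 37 C, signal read repeatedly through 40 h.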

Assay [15] is described as follows: qHTS RealTime-Glo MT Cell Viability Assay in HepG2 cells - 40 hour (AID 1224870). In outline: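 HepG2 cells mixed with RealTime-Glo MT reagents (NanoLuc plus cell-permeant prosubstrate) were seeded at 600 cells/well, incubated 5 h at 37 C/5% CO2, then pinned with compounds in DMSO; nonlytic luminescence tracked viability during 40 h treatment.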
In assay [16] the target is Nuclear receptor subfamily 1 group I member 3 (Homo sapiens) (UniProt Q14994). Description: qHTS assay to identify small molecule agonists of the constitutive androstane receptor (CAR) signaling pathway (AID 1224839). Further: nearly all actives have a fitted effect of over 15% in size. Further: potency means the concentration at half of the fitted maximal effect.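 On activation: HepG2 cells stably carrying human CAR and a CYP2B6 luciferase reporter; on the % scale 0 is the no-effect control and ±100 the full control effect.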 In outline: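 Using human hepatoma HepG2 cells engineered with hCAR and a CYP2B6-2.2kb reporter, 15-concentration compound series were incubated 24 h alongside PK11195 at 0.75 uM final, with luminescence quantified afterwards.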
Sequence of Nuclear receptor subfamily 1 group I member 3 (Homo sapiens) (Q14994 whole entry, looked up): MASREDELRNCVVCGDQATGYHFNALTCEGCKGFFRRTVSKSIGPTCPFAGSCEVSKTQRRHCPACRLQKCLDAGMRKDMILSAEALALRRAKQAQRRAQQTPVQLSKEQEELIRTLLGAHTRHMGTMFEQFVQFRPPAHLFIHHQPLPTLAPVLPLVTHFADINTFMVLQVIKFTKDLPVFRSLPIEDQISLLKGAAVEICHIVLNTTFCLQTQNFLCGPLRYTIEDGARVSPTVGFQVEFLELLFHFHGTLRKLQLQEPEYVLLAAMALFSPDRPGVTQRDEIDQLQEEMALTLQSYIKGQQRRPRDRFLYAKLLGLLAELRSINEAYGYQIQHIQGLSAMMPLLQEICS

A short description of assay [17]: qHTS assay to identify small molecule antagonists of the estrogen related receptor signaling pathway with the pleiotropic PPARgamma coactivator (PGC) from Tox21 10K library (AID 1224841; call rule not given here). An outline of the steps: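 Test chemicals dissolved in DMSO were applied to pre-incubated (6 h) PGC/ERR cells at 2,000 cells/well for an 18 h, 37 C treatment; reporter luminescence was then read using One-Glo.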

Assay [18] in a line: qHTS assay to identify small molecule agonists of the estrogen related receptor signaling pathway with the pleiotropic PPARgamma coactivator (PGC) from Tox21 10K library (AID 1224842). Further: on the % scale 0 is the no-effect control and ±100 the full control effect; nearly all actives have a fitted effect of over 15% in size. An outline of the steps:
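PGC/ERR reporter cells (NTP line) were seeded 2,000 per well, rested 6 h at 37 C/5% CO2, then pin-dosed with compounds in DMSO for 18 h at 37 C; luciferase read by One-Glo luminescence after 30 min at room temperature.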

A short description of assay [19]: qHTS assay to identify small molecule antagonists of the estrogen related receptor (ERR) signaling pathway from Tox21 library (AID 1224848). In outline:
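First, 2,000 ERR cells per well were plated and held 6 h at 37 C/5% CO2. Next, compounds in DMSO were pinned in and left 18 h at 37 C. Finally, ONE-Glo was added and luminescence read after 30 min at room temperature.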

A short description of assay [20]: qHTS assay to identify small molecule agonists of the estrogen related receptor (ERR) signaling pathway from Tox21 library (AID 1224849; calls by dose curve; further: on the % scale 0 is the no-effect control and ±100 the full control effect; nearly all actives have a fitted effect of over 15% in size). Particulars: ERR reporter cell line, ONE-Glo luciferase, 18 h. An outline of the steps: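 Tox21 compounds tested for ERR agonism in an NTP reporter cell line: 18 h treatment at 37 C, then ONE-Glo luminescence.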

Sequence of Thyrotropin receptor (Homo sapiens) (P16473 whole entry, looked up): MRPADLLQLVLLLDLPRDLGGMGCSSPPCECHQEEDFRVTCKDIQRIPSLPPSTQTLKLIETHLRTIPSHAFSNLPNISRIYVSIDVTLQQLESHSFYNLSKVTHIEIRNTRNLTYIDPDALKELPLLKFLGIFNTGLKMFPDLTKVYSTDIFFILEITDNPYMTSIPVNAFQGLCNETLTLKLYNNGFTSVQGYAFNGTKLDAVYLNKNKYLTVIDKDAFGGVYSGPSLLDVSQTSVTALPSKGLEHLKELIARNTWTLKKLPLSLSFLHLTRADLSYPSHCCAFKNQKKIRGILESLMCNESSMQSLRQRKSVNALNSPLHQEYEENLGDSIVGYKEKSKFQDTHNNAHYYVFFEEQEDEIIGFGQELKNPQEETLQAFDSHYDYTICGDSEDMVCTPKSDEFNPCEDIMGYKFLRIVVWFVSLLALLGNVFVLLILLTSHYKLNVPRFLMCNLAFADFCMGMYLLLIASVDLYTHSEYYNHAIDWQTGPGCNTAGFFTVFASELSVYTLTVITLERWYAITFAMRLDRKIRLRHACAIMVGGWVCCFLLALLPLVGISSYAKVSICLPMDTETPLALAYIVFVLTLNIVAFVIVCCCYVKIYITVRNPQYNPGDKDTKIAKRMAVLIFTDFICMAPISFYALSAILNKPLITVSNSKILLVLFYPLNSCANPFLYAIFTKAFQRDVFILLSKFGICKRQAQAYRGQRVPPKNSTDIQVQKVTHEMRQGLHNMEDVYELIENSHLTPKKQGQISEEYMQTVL

For the compound `OC[C@H]1O[C@@H]2O[C@H]3[C@H](O)[C@@H](O)[C@@H](O[C@H]4[C@H](O)[C@@H](O)[C@@H](O[C@H]5[C@H](O)[C@@H](O)[C@@H](O[C@H]6[C@H](O)[C@@H](O)[C@@H](O[C@H]7[C@H](O)[C@@H](O)[C@@H](O[C@H]1[C@H](O)[C@H]2O)O[C@@H]7CO)O[C@@H]6CO)O[C@@H]5CO)O[C@@H]4CO)O[C@@H]3CO`, the Potency result in assay [1], in assay [2], in assay [3], in assay [4], in assay [5] and in assay [6] was “inactive” in each case. Also, the Potency result in [7], in assay [8], in assay [9], in assay [11], in [12] and in [13] was “inactive” each time. For the same compound, the Potency entry in [14] and in assay [15] was “inactive” each time. In addition, the outcome in assay [10] was inactive.

Regarding `CC(C)(Oc1ccc(Cl)cc1)C(=O)O`, the Potency result in [1], in assay [2], in assay [3], in assay [4], in [5] and in assay [16] was “inactive” each time. The Potency entry in assay [6], in assay [7], in assay [8], in assay [9], in [11] and in assay [12] was “inactive” throughout. Also, the Potency result in [13], in assay [14] and in assay [15] was “inactive” throughout.

`COc1ccc2nc(N)sc2c1`: the Potency entry in assay [1], in [3], in assay [4], in assay [5], in assay [6] and in assay [7] was “inactive” each time. In addition, the Potency result in assay [8], in assay [9], in assay [11], in assay [12], in [14] and in assay [15] was “inactive” throughout. For the same compound, the Potency was 35.6 µM (active) and 31.7 µM (active) in assay [2]; 54.5 µM (active) and 27.3 µM (active) in [16]; “inactive and 2.19 µM (active)” in [13]. Besides, in [10], the result was inactive.

As to `CCC/C=C/C=O`, the Potency result in assay [1], in assay [2], in assay [3], in assay [4], in assay [5] and in assay [6] was “inactive” each time. The Potency result in [7], in assay [8], in [9], in [11], in [12] and in [13] was “inactive” each time. The Potency result in assay [14] and in assay [15] was “inactive” in each case. In addition, the result in assay [10] was inactive.

For the compound `CC(=O)Oc1ccc(C(c2ccc(OC(C)=O)cc2)c2ccccn2)cc1`, the Potency result in [1], in assay [2], in assay [3], in assay [4], in [6] and in [7] was “inactive” throughout. In addition, the Potency entry in [9], in assay [11], in assay [12], in assay [13], in assay [14] and in assay [15] was “inactive” throughout. Further, in assay [8], the Potency is 109 nM (active) and 756 nM (active). Further, the result in assay [10] was inactive.

On to `O=C(O)CCCC(=O)O`, for which the Potency entry in assay [1], in assay [2], in [3], in [4], in [5] and in assay [16] was “inactive” in each case. The Potency result in assay [6], in assay [7], in [8], in assay [9], in assay [11] and in assay [12] was “inactive” in each case. Further, the Potency result in [13], in [14] and in [15] was “inactive” in each case. In addition, the result in assay [10] was inactive.

In the case of `CCCCCCCC/C=C\CCCCCCCC(=O)O`, the Potency result in assay [1], in assay [3], in [4], in [6], in [7] and in assay [8] was “inactive” in each case. Moreover, the Potency entry in assay [9], in assay [11], in [12], in [13], in [14] and in assay [15] was “inactive” throughout. In addition, the Potency in assay [2] is 71.4 µM (active).

In the case of `CC1(C)NC(=O)N(c2ccc([N+](=O)[O-])c(C(F)(F)F)c2)C1=O`, the Potency entry in [1], in [2], in [3], in assay [4], in assay [5] and in assay [6] was “inactive” in each case. The Potency entry in assay [17], in assay [18], in [7], in [8], in [9] and in assay [12] was “inactive” throughout. The Potency entry in [14] and in assay [15] was “inactive” each time. The Potency in [11] was 28.4 µM (active) and inactive; in [19], 17.2 µM (active) and 11.9 µM (active); in [13], 24.5 µM (active). Also, the values for the activity change, positive = activation in assay [20] (at 42.5 µM (top of the series)) and in [20] (at 92.4 µM (top of the series)) were -39.2% (inactive) and -43.1% (inactive), respectively.
